# Assay outcomes: PubChem BioAssay, National Center for Advancing Translational Sciences (NCATS)
# Rows were chosen to be rich in hits. Some 6.5% of all compounds tested hit in one or more screens of this group.
# MARV entry inh: qHTS for inhibitors of binding or entry into cells for Marburg Virus | Marburg virus pseudotyped entry inhibition, cell reporter | Potency, µM (titrated, usually from 37.8 µM), without a hit: at the highest dose activity change, negative = inhibition, usual class: inhibitors | 300,000 compounds, 1.8% hits | AID 540276, 2011; calls by dose curve; tested in HEK293 cells; also: potency is read from the fitted curve at half-maximal effect
# LASV entry inh: qHTS for Inhibitors of binding or entry into cells for Lassa Virus. Lassa virus pseudotype entry inhibition, cell reporter. Potency, µM (top dose mostly 37.9 µM), inactives show at the top dose activity change, negative = inhibition, actives largely listed as inhibitors. 300,000 compounds, 1.2% hits; calls by dose curve; tested in HEK293 cells; also: potency is read from the fitted curve at half-maximal effect; nearly all actives have a fitted effect of over 50% in size
# Vaccinia mCherry: qHTS for Stage-Specific Inhibitors of Vaccinia Orthopoxvirus: mCherry Reporter Primary qHTS; Vaccinia virus mCherry reporter infection, fluorescence; Potency, µM (series often up to 36.5 µM), for the others: at the highest dose activity change, negative = inhibition, hits mostly inhibitors; 310,000 compounds, 0.63% hits; AID 720579, 2013; calls by dose curve; tested in A549 cells; also: potency is read from the fitted curve at half-maximal effect; nearly all actives have a fitted effect of over 35% in size
# FMDV antiviral: High Throughput Screening for Foot and Mouth Disease Virus Antivirals; FMDV antiviral cell-based qHTS; Potency, µM (doses to about 57.9 µM), inactives show at the highest dose activity change, negative = inhibition, usual class: inhibitors; 410,000 compounds, 1.2% hits; AID 1159524, 2015; calls by dose curve; tested in HEK293T cells; also: read-out not given here; potency is read from the fitted curve at half-maximal effect; nearly all actives have a fitted effect of over 45% in size
# Vaccinia Venus: qHTS for Stage-Specific Inhibitors of Vaccinia Orthopoxvirus: Venus Reporter Primary qHTS; Vaccinia virus Venus reporter expression, fluorescence; Potency, µM (highest dose often 36.5 µM), for the others: at the top dose activity change, negative = inhibition, most hits filed as inhibitors; 330,000 compounds, 0.46% hits; AID 720580, 2013; calls by dose curve; tested in A549 cells; also: potency is read from the fitted curve at half-maximal effect; nearly all actives have a fitted effect of over 30% in size
# HCMV antiviral: qHTS Assay for inhibitors of the human cytomegalovirus (HCMV). HFF cells, HCMV-luciferase reporter, 72 h; hits give low values. activity change, negative = inhibition, % at 57.5 µM. 410,000 compounds, 4.5% hits; in the data active = activity change below about -60%; inconclusive = no clear call, values can overlap the other calls; inactive = above about -39%
#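 Screen run at 2 compound doses on HFFs infected with reporter HCMV, MOI 1 PFU/cell. Luciferase activity from cell lysates at 72 h post infection gave inhibition relative to buffer-only and Salinomycin wells.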
# An asterisk follows results filed as active; i = inactive; ? = inconclusive; · = not tested or not shown; ! = not confirmed by another sample; [ ] = dose if it differs, or a comment. % is scaled to controls: 0 for no effect and ±100 for the full control effect.
SMILES,MARV entry inh,LASV entry inh,Vaccinia mCherry,FMDV antiviral,Vaccinia Venus,HCMV antiviral
Cn1cc(/C=C/c2cc[n+](C)cc2)c2cc(F)ccc21,?,?,-16.9%,?,-16.5%,·
O=C(Cc1ccsc1)NNC(=O)c1ccccc1O,-1.4%[46.1 µM],?,?,8.5%,-23.8%,-61.4*
O=C(COc1ccccc1Cl)N(Cc1cccs1)C1CCS(=O)(=O)C1 (centres undefined),13.2%[46.1 µM],0.501µM*,-13.6%,-8.7%,-6.3%,-31.3
COc1cccc(CSc2nc3n(n2)C(c2cccs2)C(C(=O)Nc2ccccc2C)=C(C)N3)c1 (centres undefined),·,-6.1%[46.1 µM],-28.5%,-7.7%,-19.3%,-11.3
Cc1c(Cl)cccc1NC(=O)CC(c1ccc(F)cc1)N1Cc2ccccc2C1=O (centres undefined),·,-28.5%[46.1 µM],-10.2%,-3.5%,-5.1%,27.4
COc1ccc(CCNC(=O)C(=O)NCC(c2ccco2)S(=O)(=O)c2ccccc2)cc1OC (centres undefined),·,-11.9%[46.1 µM],i,?,-6.8%,41.7
O=C(C1CCN(S(=O)(=O)Cc2ccccc2)CC1)N1CCN(c2cccc(C(F)(F)F)c2)CC1,2.7%[46.1 µM],-1.3%[46.1 µM],0.6%,-24.0%,9.1%,5.5
COc1ccccc1C(OC(=O)c1ccco1)C(=O)NC(C)(C)C (centres undefined),17.9%,16.8%,·,-2.8%,·,-81.7*
CCC(/C=C1\Sc2ccc(OC)cc2N1CCO)=C\c1sc2ccc(OC)cc2[n+]1CCO,?,?,48.0%,17.8µM*,23.9%,-97.7*
O=C(NCc1nc(-c2ccc(C(F)(F)F)cc2)no1)Nc1ccc(F)cc1F,?,15.3%,-19.7%,-10.6%,-20.7%,76.3
Cc1ccc(NC(=O)CSc2ccc(-c3ccccn3)nn2)cc1,-29.3%[46.1 µM],?,?,0.6%,?,65.3
C=Cc1cc(OC)c2c(c1)c(=O)oc1c2cc(OC)c2c(O)ccc(C3OC(C)C(O)C(C)(O)C3O)c21 (centres undefined),?,0.398µM*,?,?,1µM*,-97.8*
CCCCCCC(=O)N1C/C=C\C(c2ccc(OC)cc2)N(Cc2ccc(F)cc2)C(=O)[C@H]1Cc1ccccc1 (some centres undefined),·,·,-9.3%,?,?,-93.2*
CSc1ccc(/C=C(/Sc2nnc(-c3ccccc3)o2)C(=O)O)cc1,-5.8%[46.1 µM],-27.1%,-26.7%,11.4%,-17.4%,-68.6*
O=S(=O)(Nc1cccc2ncccc12)c1cccs1,?,?,12.6µM*,20µM*,?,·
Nc1ncnc2c1nc(Cl)n2C1OC(CO)C(O)C1O (centres undefined),·,·,?,?,-27.8%,·
CCCCNc1nc(Oc2ccc(=O)n(-c3ccccc3)n2)nc(N(C)C)n1,-2.1%[46.1 µM],3.1%[46.1 µM],-12.2%,-8.2%,-9.4%,-8.7
C=CCN(c1ccccc1)S(=O)(=O)c1cccc(C(=O)Nc2ccc(N3CCOCC3)cc2)c1,?,?,?,22.4µM*,?,?
Cc1nn(-c2ccccc2Cl)c(Cl)c1/C=N/Nc1cccc(C(=O)O)c1,?,?,-2.6%,7.08µM*,-19.0%,150.9
COc1ccc(C(=O)N/N=C(\c2ccccc2)c2ccccn2)cc1,9.2µM*,?,2.24µM*,-33.3%,?,-98.8*
O=C(Nc1cccc(F)c1)C1CCCN(S(=O)(=O)c2cnc[nH]2)C1 (centres undefined),·,·,·,-20.5%,·,-61.8*
COC(=O)c1ccc(C2Nc3c(C)cccc3-c3cc(C)nn32)cc1 (centres undefined),-17.0%[46.1 µM],-1.9%[46.1 µM],-19.0%,-26.1%,-7.0%,-4.8
Cc1ccc(-c2nc(CS(=O)CC(=O)NCCCN3CCN(Cc4ccccc4)CC3)c(C)o2)cc1 (centres undefined),11.2µM*,?,?,-22.7%,?,-75.5*
Nc1ncnc2c1nc(Cl)n2[C@@H]1O[C@H](CO)[C@@H](O)[C@@H]1O,·,·,?,·,12.6µM*,·
O=C(NCc1ccc(Cl)cc1)C1CCN(C(=O)Cc2ccccc2)CC1,1.4%,-4.8%,-1.5%,-19.0%,-4.9%,-68.5*
SMILES,MARV entry inh,LASV entry inh,Vaccinia mCherry,FMDV antiviral,Vaccinia Venus,HCMV antiviral
Cc1ccc2nc3sc(C(=O)N4CCOCC4)c(N)c3cc2c1,0.411µM*,?,?,10µM*,-11.7%,-68.5*
COc1ccc(C)cc1S(=O)(=O)N1CCN(C(=O)c2ncoc2-c2ccc(C)cc2)CC1,2.4%[46.1 µM],?,-25.0%,-19.9%,-17.1%,-69.7*
COc1ccc2[nH]c3c(c2c1)CCN1C(=O)C(CC(=O)NC/C=C(\C)CCC=C(C)C)C[C@H](C(=O)N(C(C)C)C(C)C)[C@@]31C (some centres undefined),-6.2%,·,-20.2%,-8.6%,?,-102.9*
O=C1CC(Sc2nnnn2C2CCCCC2)C(=O)N1c1ccccc1 (centres undefined),-7.0%,-17.4%,-13.6%,·,-16.2%,-69.2*
Cc1nc(NS(=O)(=O)c2ccccc2)sc1C(=O)NNS(=O)(=O)c1ccccc1,18.1%[46.1 µM],13.7%[46.1 µM],-11.7%,15.5%,19.1%,-5.4
CSc1ccc(CCNC(=O)c2ccc3c(c2)nc2n3CCC(C)C2)cc1 (centres undefined),·,22.6%[46.1 µM],-10.9%,?,-0.6%,-29.3
Cc1cc(C)n(-c2ccc(C(=O)Nc3ccc(S(=O)(=O)NCc4ccco4)cc3)cc2)n1,12.6µM*!,?,?,?,?,-96.5*
Cc1cc(Cl)ccc1NC(=O)CCS(=O)(=O)c1cc2c(cc1C)NC(=O)CO2,·,18.2%[46.1 µM],-6.4%,3.2%,-9.8%,-22.9
FC(F)(F)c1nnc2c(Sc3ccccc3)nc3ccccc3n12,-5.1%,-0.6%,·,30.6%,·,-100.8*
Cc1ccc(-c2nnc(Nc3ccc(O)cc3)c3ccccc23)cc1S(=O)(=O)NCC1CCCO1 (centres undefined),9.8%[46.1 µM],-24.3%[46.1 µM],?,8.4%,-24.8%,-70.8*
COc1ccc(CN2CC(C(=O)NCc3cccc(OC)c3)CC2=O)cc1 (centres undefined),-10.6%,2.1%,-14.1%[1.46 µM],-11.2%,-18.4%,-105.4*
COc1cccc(OC)c1OCCNC(C)(C)C,-5.7%,0.7%,·,-20.9%,-3.5%,7.1
N/C(=N\OC(=O)c1cc(Cl)ccc1Cl)c1ccccn1,4.11µM*,6.51µM*,·,-14.7%,·,-14.8
c1ccc(C2=Nn3c(nnc3-c3cccnc3)SC2)cc1,-31.8%,-1.4%,·,-5.8%,·,-21.8
CN(C)CC(C)(C)CNC(=S)Nc1ccc(S(=O)(=O)N2CCOCC2)cc1,-12.5%,-2.1%,-10.3%,-8.2%,0.6%,-76.0*
CCN1C(=O)c2ccccc2Sc2ccc(NC(=O)Nc3cccc([N+](=O)[O-])c3C)cc21,·,0.6%[46.1 µM],-28.9%,?,?,-17.6
O=C(O)c1cccc(N/N=C/c2cccc3ccccc23)c1,2µM*,?,-3.1%,3.98µM*,-0.6%,133.5
O=C(N/N=C/c1ccccc1)c1cccc2ccccc12,1.7%[46.1 µM],-6.4%[46.1 µM],-24.9%,38.4%,-7.7%,-20.1
CCC(C)NC(=O)C1CCN(C(=O)c2ccc(-n3ccc4ccccc43)s2)CC1 (centres undefined),·,?,-17.7%,9.9%,-22.5%,-13.3
CCNc1ncc2nc(-c3ccc(Cl)cc3)c(=O)n(Cc3ccc(F)cc3)c2n1,·,·,·,-14.8%,·,·
COc1ccc(CCCc2nc3ccccc3[nH]2)cc1,13.5%[46.1 µM],-17.0%,59.8%,27.6%,-8.3%,-36.4
Cc1ccc([N+](=O)[O-])cc1NC(=O)c1ccc2c(c1)OCO2,2.1%[46.1 µM],-5.5%,-2.9%,5.1%,1.9%,6.9
